Bioassay records (PubChem BioAssay)
NPC1 prom act – activates the NPC1 promoter | Potency, µM (series often up to 9.22 µM), for the others: top-dose activation, usual class: activators | Huh7 NPC1 promoter luciferase reporter, 24 h | hit rate 2.4% among 320,000; note: % of control where 0% means no effect; nearly all actives have a fitted effect of over 60% in size
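Stable NPC1-promoter luciferase Huh7 line; cpd (DMSO) 24 h, 37 °C, 5% CO2; Amplite luciferase reagent 10 min RT; luminescence readout. qHTS format.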
Rab9 prom act – activators of Rab9 promoter; Huh7 Rab9 promoter-luciferase reporter, luminescence, 24 h; Potency, µM (titrated, usually from 9.22 µM), for the others: at the top dose activation, negative = inhibition, most hits filed as activators; hit rate 2.8% among 320,000; note: % of control where 0% means no effect; nearly all actives have a fitted effect of over 60% in size
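Huh7 cells stably carrying a Rab9 promoter-luciferase reporter, 1500 cells per well in OP-MEM I with 10% FBS, treated with compound 24 hours at 37C. Luciferase activity read by luminescence after 10 minutes with Amplite reagent.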
uPA generation – blocks generation of uPA at the cell surface; cell surface uPA generation assay, qHTS; Potency, µM (series often up to 38.3 µM), for inactives: top-dose activity change, negative = inhibition, actives largely listed as inhibitors; hit rate 0.31% among 330,000; active = well fitted inhibition curve with a large enough effect; inconclusive = small, poorly fitted or top-dose-only effect; inactive = no such curve, though single readings can be large or run the other way; tested in mouse RAW 264.7 cells; note: % is set by controls: 0 for no effect and ±100 for the full control effect; nearly all actives have a fitted effect of over 55% in size
FLuc counter – counter-screen for miR-21 project: firefly luciferase inhibitors or activators | P08659 | purified FLuc, Km substrates, luminescence inhibition | Potency, µM (series often up to 57.5 µM), inactives show at the top dose activity change, negative = inhibition, actives largely listed as inhibitors | hit rate 6.9% among 360,000;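 note: plate controls were vehicle for no effect and reference inhibitor for full effect; nearly all actives have a fitted effect of over 55% in size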
Target sequence (P08659 whole entry, looked up): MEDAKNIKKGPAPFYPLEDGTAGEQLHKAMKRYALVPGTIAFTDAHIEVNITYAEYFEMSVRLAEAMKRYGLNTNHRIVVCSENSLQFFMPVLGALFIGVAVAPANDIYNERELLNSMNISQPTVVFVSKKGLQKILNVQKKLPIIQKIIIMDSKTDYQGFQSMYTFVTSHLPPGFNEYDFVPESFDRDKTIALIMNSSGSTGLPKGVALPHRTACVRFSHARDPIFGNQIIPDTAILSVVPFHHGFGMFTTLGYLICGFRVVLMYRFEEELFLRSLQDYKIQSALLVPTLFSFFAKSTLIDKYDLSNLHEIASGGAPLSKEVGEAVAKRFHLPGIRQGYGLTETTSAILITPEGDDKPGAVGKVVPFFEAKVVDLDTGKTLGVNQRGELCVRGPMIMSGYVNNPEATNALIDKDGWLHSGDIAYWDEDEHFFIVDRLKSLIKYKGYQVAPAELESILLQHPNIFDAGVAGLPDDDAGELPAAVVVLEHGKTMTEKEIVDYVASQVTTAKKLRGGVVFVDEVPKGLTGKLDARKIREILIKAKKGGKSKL
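Biochemical qHTS of compounds, final roughly 60 µM downward over six points, against 10 nM purified firefly luciferase using Km concentrations of substrates (10 uM D-luciferin, 10 uM ATP) in Tris acetate pH 7.5 buffer; luminescence output.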
ELG1 genotox – inducers of genotoxicity in HEK293T ELG1-luciferase cells. AID 504466. HEK293T ELG1-luciferase reporter, luminescence, 16 h. Potency, µM (series often up to 46 µM), inactives show at the top dose activity change, positive = activation, actives largely listed as activators. hit rate 1.3% among 330,000; note: % of control where 0% means no effect; nearly all actives have a fitted effect of over 60% in size
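16 hr compound incubation (37 °C, 5% CO2) of HEK293T cells carrying luciferase-tagged ELG1; luciferase then measured by ONE-Glo luminescence after 30 min at RT.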
SMN2 splice up – increases expression of the SMN2 splice variant. HEK293 SMN2-luciferase splicing reporter, luminescence, 30-36 h. Potency, µM (top dose mostly 46.1 µM), without a hit: at the top dose activity change, positive = activation, actives largely listed as activators. hit rate 2.8% among 210,000. AID 1458; note: % of control where 0% means no effect; nearly all actives have a fitted effect of over 55% in size
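qHTS luciferase splicing reporter: luminescence rises when SMN2 exon 7 is included in transfected HEK293 cells. Compound exposure lasted 30-36 h at 37C, with 4.5 mM final sodium butyrate as control, followed by a ONE-Glo read.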
An asterisk follows results filed as active; ? = inconclusive; nt = not tested or not shown; ! = a repeat was not active; [ ] = dose if it differs, or a comment. Only some compounds are listed: those with a hit (about 7.3% of all), similar ones and a draw of the others. Unless noted, calls come from the whole dose curve; as a rule, active = well fitted curve in the direction sought with a large enough effect; inconclusive = small, poorly fitted or top-dose-only effect, or another doubt; inactive = no such curve, though single readings can be large; an effect the other way counts as inactive or inconclusive. Potency is the fitted concentration of half-maximal effect.

SMILES	NPC1 prom act	Rab9 prom act	uPA generation	FLuc counter	ELG1 genotox	SMN2 splice up
Cc1cc(C)c2nc(NC(=O)c3ccco3)sc2c1	2.82µM*	0.562µM*	?	0.536µM*	0.651µM*	nt
Cc1nn(-c2ccccc2)c(C)c1/C=N/NC(=O)c1cc(-c2ccccc2)n[nH]1	-7.0%	-18.4%	-10.3%	?	-15.5%	3.9%
CCC(C)C(NC(=O)c1ccc(Cl)cc1Cl)C(=O)O (stereo not given)	0.9%	-5.5%	2.5%	19µM*	0.4%	15.5%
CCCCNC(=O)c1cc(-c2ccc(OC)cc2)nc2n[nH]c(-c3cccc([N+](=O)[O-])c3)c12	nt	nt	nt	0.3%	nt	nt
O=c1c(Cl)c(N2CCOCC2)cnn1-c1nc2ccccc2[nH]1	2.51µM*	1.58µM*	?	10.7µM*	?	11.2µM*
CN(C)c1ccc(NC(=O)/C=C/c2c(Cl)cccc2Cl)cc1	11.4%	24.7%	-0.4%	8.49µM*	5.1%	?
CCC1CCc2nc3sc(C(=O)Nc4cccc(F)c4)c(N)c3cc2C1 (stereo not given)	nt	nt	nt	-1.7%	nt	-11.6%
Cc1c2cnn(CC(=O)NCCCN3CCCCC3C)c(=O)c2c(C)n1Cc1ccccc1 (stereo not given)	-4.1%	5.7%	3.8%	-1.9%	4.8%	nt
COC(=O)c1cc(=O)n(CCc2ccc(OC)c(OC)c2)c(=Nc2ccc(F)c(Cl)c2)s1	-2.2%	0.0%	6.31µM*	-0.8%	-18.4%	-24.7%
Cc1cccc(Cn2cc(S(=O)(=O)c3ccccc3)c(=O)c3cc(F)c(N4CCOCC4)cc32)c1	nt	nt	nt	1.0%	nt	nt
COc1ccc(NC(=O)c2ccccc2NC(=O)c2ccccc2)cc1	16.1%	7.7%	13.2%	?	5.5%	nt
CCCc1nn2c(=O)cc(COC(=O)C3CCCCC3)nc2s1	nt	nt	nt	-16.6%	nt	nt
Cc1ccc(Nc2c(-c3ccccn3)nc3cc(C)ccn23)cc1	-14.7%	-16.5%	-1.7%	-11.1%	?	-75.0%
O=C(CNC(=O)c1ccccc1)OCc1nc2ccccc2s1	8.0%	6.8%	-10.0%	9.53µM*	?	nt
O=C(CSc1nnc(-c2csc3c2CCCC3)o1)Nc1ccccc1	?	0.562µM*	?	-18.3%	0.581µM*	1.78µM*
COc1ccc(/C=C2\CCc3ccccc3C2=O)cc1Cn1cccn1	0.7%	1.6%	-5.2%	5.36µM*	?	-11.7%
O=C(Nc1ccc(Br)cc1)c1ccc2ncsc2c1	0.398µM*	0.355µM*	-1.9%	5.36µM*	1.64µM*	nt
Cc1nc2nc(-c3ccccc3)[nH]n2c(=O)c1C	23.9%	?	nt	?	?	?
Cc1ccc(NC(=O)NCc2cccn2C)cc1C	3.98µM*	?	1.2%	?	?	nt
COc1ccc2nc3sc(C(=O)NCc4cccs4)c(N)c3cc2c1	3.55µM*	3.98µM*	nt	0.757µM*	?	3.55µM*
Cc1ccc(S(=O)(=O)N(C)CC(=O)Nc2cc(C)ccn2)cc1	-2.0%	0.5%	-3.5%	?	10.3µM*	nt
CCN(CC)c1ccc(NC(=O)c2c(C)nn(-c3ccc(F)cc3)c2-n2cccc2)c(C)c1	nt	nt	nt	-5.8%	nt	nt
Cc1cc2c(cc1C)CN(c1ccccc1)C2	1.12µM*	1µM*	?	0.675µM*	2.31µM*	nt
Cc1ccc(C)c(-n2nnc(-c3nc(-c4ccc(Cl)cc4)no3)c2N)c1	nt	nt	nt	-6.7%	nt	nt
Cc1cc(C)c(S(=O)(=O)NCc2ccc3c(c2)CCN3C(=O)c2ccccc2)c(C)c1	nt	nt	nt	5.4%	nt	nt
SMILES	NPC1 prom act	Rab9 prom act	uPA generation	FLuc counter	ELG1 genotox	SMN2 splice up
COc1ccccc1N1CCN(S(=O)(=O)CCNC(=O)C(c2ccccc2)c2ccccc2)CC1	nt	nt	nt	-3.1%	nt	nt
Cc1cc(C(=O)CSc2n[nH]c(N)n2)c(C)n1-c1cc(F)ccc1F	25.2%	?	-8.1%	-3.0%[2.3 µM]	10.1%	13.4%
Cc1ccc(Nc2nc(CSc3nnc(-c4cccs4)o3)cs2)cc1	20.8%	18.6%	7.6%	6.75µM*	?	-17.0%
CCOC(=O)c1ccccc1NC(=O)Cn1ncc2c([nH]c3ccccc32)c1=O	nt	nt	nt	3.6%	nt	nt
Cc1cn2c(=O)c3ccccc3nc2n2c(=O)c3ccccc3nc12	nt	nt	nt	nt	nt	-2.4%
COc1cccc(C(=O)O/N=C(\N)CS(=O)(=O)c2ccccc2)c1	16.1%	22.6%	-19.5%	3.1%	?	nt
Cc1noc(C)c1C(=O)N1CCC[C@@]2(CCN(c3ccccn3)C2)C1	nt	nt	nt	nt	nt	-9.9%
CCOc1ccc2nc(N3CCC(C(=O)N4CCN(C(=O)c5ccco5)CC4)CC3)sc2c1	7.3%	19.6%	?	13.5µM*	0.9%	-46.3%
CCOc1ccccc1NC(=O)c1ccc2c(Cl)c3c(nc2c1)CCC3	nt	nt	nt	0.849µM*	nt	21.7%
CCOc1ccc(N(C)C(=O)CCc2nnc3ccc(N4CCCCC4)nn23)cc1	-2.1%	-2.3%	-13.1%	-1.0%	4.3%	nt
CN(C)c1ccc(CNc2ccc3c(c2)ncn3C(C)(C)C)cc1	-0.9%	-1.1%	-8.3%	8.49µM*	13.3%	nt
O=C(CNC(=O)c1ccccc1Cl)c1ccccc1	2.82µM*	0.398µM*	-7.0%	10.7µM*	9.2µM*	nt
CCOC(=O)CSc1nc(C)c2cc(C)c(C)cc2n1	-5.1%	-3.4%	4.0%	?	2.0%	nt
Cc1nn(Cc2ccccc2)c(C)c1/C=N/NC(=O)c1ccncc1	-6.0%	-3.4%	-15.0%	-13.3%	-5.6%	nt
Cc1cc(=O)oc2cc(NC(=O)CCOc3ccccc3)ccc12	23.4%	26.7%	-1.2%	-2.4%	?	nt
CCCCOc1ccc(-c2nc(/C=N/c3nccs3)c(O)o2)cc1	1.8%	-1.5%	0.2%	8.6%	5.1%	4.2%
O=C(COC(=O)Cc1ccccc1F)Nc1ccc2c(c1)OCO2	-2.5%	0.5%	0.8%	?	-2.2%	10.0%
N/C(=N\OC(=O)c1ccc2c(c1)OCO2)c1ccc([N+](=O)[O-])cc1	?	?	-9.6%	?	?	26.1%
Cc1ccc(-c2nc3ccccc3s2)cc1S(=O)(=O)N1CCOCC1	6.8%	15.8%	nt	?	-16.9%	-13.1%
CCc1cccc(NC(=O)C2CC2c2ccccc2)c1 (stereo not given)	2.2%	12.6%	0.1%	?	0.4%	nt
Nc1c(O)cccc1C(=O)C[C@@H](N)C(=O)O	nt	nt	nt	nt	nt	-4.0%[20.6 µM]
CCCn1nnc(NC(=O)/C=C/c2ccco2)n1	19.5%	2.9%	-0.4%	-12.7%	-0.7%	nt
C/C(=N\Nc1nc(C(=O)O)cs1)c1ccccc1	10.8%	17.4%	-2.5%	16.9µM*	2.6%	21.8%
O=C(CSc1ncnc2nc[nH]c12)c1ccccc1	2.82µM*	3.98µM*	-4.4%	21.3µM*	0.8%	11.2µM*!
CC(=O)C1CCC2C3CC(C)C4=CC(=O)CC[C@@]4(C)C3C(O)C[C@@]12C (stereo not given in full)	nt	nt	nt	nt	nt	-15.2%
